Among the data in PubChem BioAssay (NCI) are growth values, retold here.

About 83,000 compounds went through this panel and 20% of them were active in at least one assay; those are over-represented in the sample as a whole.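 Method: cells in 96-well plates; compound added at one concentration; 48 h incubation; percent growth measured; values under 10 scored active.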 Unmarked numbers belong to inactive results. Activity calls are given as the source filed them.

One assay relates to HCT-15 colon. In words: NCI-60 one-dose screen, 48 h (100 = growth as untreated, 0 = no growth, -100 = all killed). The following applies: 10 µM unless noted.
`N#CCCN1C(=O)CCC1C(=O)O` (centres undefined): the growth was 97.8%.
Still for that read-out and setting: to `Cc1c(-c2ccc(C3CCCCC3)cc2)nc2ccc(F)cc2c1C(=O)O` belongs 25.1%; to `O=C(OCc1ccccc1)n1nnc2ccccc21`, 104%.
Still for that read-out and setting: to `CCOC(=O)Nc1nccs1` belongs 104%; to `CCC(/C=C\C(C)=O)CC`, 101%; to `OCC(O)COc1ccc(Cl)cc1Cl` (centres undefined), 105%.
Still for that read-out and setting: next, `CSc1nsc(N)n1`: 95.5%.
For the molecule `CC(=O)Nc1ncc(S(=O)(=O)c2ccc([N+](=O)[O-])cc2)s1`, the growth was 105%.
The same measure, in the same setting: to `Cc1ccc(N2C(=O)c3cccc4c(N)c(S(=O)(=O)O)cc(c34)C2=O)cc1` belongs 105%; to `Oc1cccnc1CN1CCCC1`, 95.3%; to `CC(C)c1ccc(C(=O)OCCCl)cc1`, 94%.
Take `CCOP(=O)(OCC)/C(=C\N1C(=O)CC(=O)NC1=S)C(=O)OC`: the growth was 102%.
On the same count and under the same terms, next, `Cc1cc2c(C(C)C)c(O)c(O)c(C=Nc3ccccc3[N+](=O)[O-])c2c(O)c1-c1c(C)cc2c(C(C)C)c(O)c(O)c(C=Nc3ccccc3[N+](=O)[O-])c2c1O`: 80.2%; `COc1ccc(/C=N/NC(=O)COCC(=O)N/N=C/c2ccc(OC)cc2)cc1`: 97.8%; `CCOC(=O)CSCCC#N`: 100%.
As for `CCCCCCCCNC(=O)C(C)C`, the growth was 106%.
For `C1=NCCc2ccccc21`, the growth is 107%.
The same measure, in the same setting: next, `O=[N+]([O-])c1ccc(-c2nc(N(CCO)CCO)c3ccccc3n2)o1`: -3.11% (active); `Cc1cc(CO)c(O)c(CO)c1`: 102%; `CC(=O)Nc1ccc(/C=C2\SC(=S)N(/C=C(\C(C)=O)C(N)=O)C2=O)cc1`: 98.2%.
In the case of `C=CCC(OC(C)=O)c1ccc(C(C)C)cc1` (centres undefined), the growth is 107%.
For the molecule `CCOc1ccc2c(c1)c(C)cc(C)[n+]2CC`, the growth is 112%.
In the case of `CCOC(=O)C(COS(C)(=O)=O)(COS(C)(=O)=O)C(=O)OCC`, the growth was 107%.
On the same count and under the same terms, to `CC(=O)NC(O)C(Cl)Cl` (centres undefined) belongs 102%.
On to `Cc1cc2c3ccc(C)[n+](C)c3ccc2n1C`, for which the growth was 104%.
Same read-out and setting: to `O=C(CC(CC(=O)c1ccccc1)c1ccccn1)c1ccccc1` belongs 106%; to `CCOC(=O)C1(N)CCCCC1`, 112%; to `C=C(OC(C)=O)c1ccccc1`, 114%.
The same measure, in the same setting: to `COc1cccc(C(=O)NNC(=O)c2cccc3ccccc23)c1` belongs 100%; to `O=Cc1ccc(F)cc1`, 93.4%; to `Clc1ccc(C(SCc2ccccc2)SCc2ccccc2)cc1`, 97.8%.
The same measure, in the same setting: next, `C=COC(=O)CCOCC(CC)CCCC` (centres undefined): 104%; `NC(=S)c1c(N)n(C2OC(CO)C(O)C2O)c2ncnc(N)c12` (centres undefined): 3.4% (active); `CCCCc1ccc2nc(NC(=O)OC)[nH]c2c1`: 7.85% (active).
In the case of `CC(=O)C1C(=O)C(=O)N(c2cccc([N+](=O)[O-])c2)C1=O` (centres undefined), the growth was 102%.
For `Cc1cccnc1NC1OC(=O)c2ccccc21` (centres undefined), the growth was 96.7%.
For `CSc1nc2[nH]ncc2c(=O)[nH]1`, the growth is 99.7%.

A further assay has as its system HT29 colon. The description is as above. The conditions noted are these: 10 µM unless noted.
With `N#CCCN1C(=O)CCC1C(=O)O` (centres undefined), the growth is 89.8%.
As to `Cc1c(-c2ccc(C3CCCCC3)cc2)nc2ccc(F)cc2c1C(=O)O`, the growth was 31.6%.
On the same count and under the same terms, to `O=C(OCc1ccccc1)n1nnc2ccccc21` belongs 106%; to `CCOC(=O)Nc1nccs1`, 100%; to `CCC(/C=C\C(C)=O)CC`, 107%.
For `OCC(O)COc1ccc(Cl)cc1Cl` (centres undefined), the growth is 93.9%.
Still for that read-out and setting: next, `CSc1nsc(N)n1`: 95.1%; `CC(=O)Nc1ncc(S(=O)(=O)c2ccc([N+](=O)[O-])cc2)s1`: 108%.
Still for that read-out and setting: next, `Cc1ccc(N2C(=O)c3cccc4c(N)c(S(=O)(=O)O)cc(c34)C2=O)cc1`: 124%; `Oc1cccnc1CN1CCCC1`: 108%; `CC(C)c1ccc(C(=O)OCCCl)cc1`: 109%.
On the same count and under the same terms, next, `CCOP(=O)(OCC)/C(=C\N1C(=O)CC(=O)NC1=S)C(=O)OC`: 111%.
Take `Cc1cc2c(C(C)C)c(O)c(O)c(C=Nc3ccccc3[N+](=O)[O-])c2c(O)c1-c1c(C)cc2c(C(C)C)c(O)c(O)c(C=Nc3ccccc3[N+](=O)[O-])c2c1O`: the growth is 93%.
On the same count and under the same terms, next, `COc1ccc(/C=N/NC(=O)COCC(=O)N/N=C/c2ccc(OC)cc2)cc1`: 130%; `CCOC(=O)CSCCC#N`: 97.9%; `CCCCCCCCNC(=O)C(C)C`: 95.5%.
Take `C1=NCCc2ccccc21`: the growth was 117%.
Regarding `O=[N+]([O-])c1ccc(-c2nc(N(CCO)CCO)c3ccccc3n2)o1`, the growth is -27.7% (active).
Same read-out and setting: next, `Cc1cc(CO)c(O)c(CO)c1`: 95.4%.
As to `CC(=O)Nc1ccc(/C=C2\SC(=S)N(/C=C(\C(C)=O)C(N)=O)C2=O)cc1`, the growth is 97.4%.
`C=CCC(OC(C)=O)c1ccc(C(C)C)cc1` (centres undefined): the growth is 92.5%.
The same measure, in the same setting: to `CCOc1ccc2c(c1)c(C)cc(C)[n+]2CC` belongs 81.8%.
As for `CCOC(=O)C(COS(C)(=O)=O)(COS(C)(=O)=O)C(=O)OCC`, the growth is 108%.
As for `CC(=O)NC(O)C(Cl)Cl` (centres undefined), the growth is 105%.
Regarding `Cc1cc2c3ccc(C)[n+](C)c3ccc2n1C`, the growth is 39.9%.
On the same count and under the same terms, next, `O=C(CC(CC(=O)c1ccccc1)c1ccccn1)c1ccccc1`: 95.5%; `CCOC(=O)C1(N)CCCCC1`: 104%; `C=C(OC(C)=O)c1ccccc1`: 98.4%.
Turning to `COc1cccc(C(=O)NNC(=O)c2cccc3ccccc23)c1`, the growth was 98.2%.
On to `O=Cc1ccc(F)cc1`, for which the growth was 103%.
Still for that read-out and setting: next, `Clc1ccc(C(SCc2ccccc2)SCc2ccccc2)cc1`: 90.9%; `C=COC(=O)CCOCC(CC)CCCC` (centres undefined): 104%; `NC(=S)c1c(N)n(C2OC(CO)C(O)C2O)c2ncnc(N)c12` (centres undefined): 5.09% (active).
The same measure, in the same setting: to `CCCCc1ccc2nc(NC(=O)OC)[nH]c2c1` belongs 12.2%.
Consider `CC(=O)C1C(=O)C(=O)N(c2cccc([N+](=O)[O-])c2)C1=O` (centres undefined), for which the growth is 105%.
Still for that read-out and setting: to `Cc1cccnc1NC1OC(=O)c2ccccc21` (centres undefined) belongs 104%; to `CSc1nc2[nH]ncc2c(=O)[nH]1`, 107%.
